Consider eight compounds from paper PMC5540273 (PLoS ONE, 2017).

Among the test systems are KIT-autoinhibited; KIT; LATS1; LATS2.
What all share (conditions): concentration: 1 μM,replicates: in singlicate; n = 1
The test system of assay [1] is JAK1(JH2domain-pseudokinase).
Assay [2] relates to JAK2(JH1domain-catalytic).
Assay [3] deals with JAK3(JH1domain-catalytic).
The subject of a further assay is T1, JNK1.
T1 construct: gene MAPK8

In another assay the test system is T2, JNK2.
T2 construct: gene MAPK9

For another assay, the system named is T3, JNK3.
T3 construct: gene MAPK10
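Further: KINOMEscan kinase panel screen.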

Take `Cn1ccc2ncnc(Oc3ccc(NC(=O)Nc4cccc(C(F)(F)F)c4)c(F)c3)c21`: the “%Inh” value in assay [1] turned out to be 7%; in assay [2], 6%; in [3] it was 29%; in the assay with JNK1, 11%; in the assay with JNK2 it was 0%; in the assay with JNK3 it was 0%. Moreover, the “%Inh” value amounted to 75% in the assay on KIT-autoinhibited, 100% in the assay on KIT, 15% in the assay with LATS1 and 0% in the assay on LATS2.

Take `CSc1nccc(-c2c(-c3ccc(F)cc3)ncn2CCCN2CCOCC2)n1.Cl` [SB-217146]: the “%Inh” value in assay [1] came out at 40%; in assay [2], 39%; in assay [3], 0%; in the assay with JNK1, 10%; in the assay on JNK2, 45%; in the assay with JNK3 it was 34%. In addition, the “%Inh” value with KIT-autoinhibited was determined as 32%; in the assay on KIT it was 0%; with LATS1, 0%; in the assay on LATS2, 0%.

As for `Cc1nnc(-c2ccc3occ(-c4ccc(S(C)=O)cc4)c3n2)o1` (centres unmarked), the “%Inh” value (in assay [1]; in assay [2]; in [3]; in the assay with JNK1; in the assay on JNK2; in the assay with JNK3) was 0% throughout. Further, the “%Inh” value in the assay with KIT-autoinhibited, with KIT, in the assay with LATS1 and with LATS2 was 0% throughout.

Regarding `O=C(Nc1n[nH]c2cc(-c3ccco3)ccc12)C1CC1` [SB-737447], the “%Inh” value in [1] turned out to be 63%; in assay [2] it was 27%; in [3], 30%; with JNK1, 38%; in the assay on JNK2, 17%; in the assay with JNK3, 32%. Moreover, the “%Inh” value in the assay with KIT-autoinhibited came out at 7%; with KIT, 23%; with LATS1, 0%; in the assay with LATS2, 10%.

For `Cc1ccc(CC(=O)N2CCc3cc(-c4cn(C)c5ncnc(N)c45)ccc32)cc1` [GSK2634758], the “%Inh” value in assay [1] was determined as 0%; in [2] it was 0%; in assay [3], 0%; in the assay on JNK1, 13%; in the assay with JNK2 it was 12%; in the assay with JNK3 it was 0%. Moreover, the “%Inh” value came to 0% with KIT-autoinhibited, 98.6% with KIT, 0% with LATS1 and 9% with LATS2.

Turning to `COc1cc2c(Nc3ccc(NC(=O)c4ccccc4)cc3)ncnc2cc1OCCCN1CCOCC1` [GSK301329], the “%Inh” value in assay [1] turned out to be 0%; in assay [2], 0%; in [3] it was 0%; in the assay with JNK1, 0%; in the assay on JNK2, 19%; with JNK3 it was 12%. For the same compound, the “%Inh” value in the assay with KIT-autoinhibited was 41%; in the assay on KIT it was 99.1%; in the assay on LATS1, 0%; with LATS2, 0%.

With `Cn1ccc2ncnc(Oc3ccc(NC(=O)Nc4cccc(C(F)(F)F)c4)c(Cl)c3)c21`, the “%Inh” value in assay [1] is on record as 45%; in [2], 11%; in assay [3], 25%; with JNK1, 9%; in the assay on JNK2 it was 0%; in the assay with JNK3, 0%. Also, the “%Inh” value with KIT-autoinhibited is recorded as 37%; in the assay on KIT, 100%; with LATS1 it was 9%; with LATS2, 0%.

With `COc1ccc(Nc2nccc(N3CCC(NC(=O)c4cccc(C#N)c4)C3)n2)cc1` (centres unmarked) [GSK1379730], the “%Inh” value in assay [1] is reported as 0%; in [2] it was 12%; in [3], 0%; with JNK1, 15%; in the assay on JNK2, 16%; in the assay on JNK3, 10%. The “%Inh” value in the assay with KIT-autoinhibited, in the assay on KIT, in the assay on LATS1 and in the assay on LATS2 was 0% in each case.
